# Shown are actives, neighbours in structure and some others; about 11% of the full set was active somewhere.
# USP28 inh – human USP28 deubiquitinase inhibition | Q96RU2 | purified USP28, Ub-rhodamine cleavage fluorescence, 30 min | inhibition, % at 25 µM | 47,000 compounds, 3% hits
# USP17 block – blocks human USP17 ubiquitin-rhodamine cleavage | A8MUK1 | purified USP17, Ub-rhodamine cleavage fluorescence, 3 h | inhibition, % at 50 µM | 47,000 compounds, 6.5% hits
# USP30 block – inhibitors of human USP30 deubiquitinase. inhibition, % at 25 µM. purified USP30, Ub-rhodamine cleavage fluorescence. AID 1645860. Q70CQ3. 47,000 compounds, 5.3% hits
# Target sequence (Q70CQ3 whole entry, looked up): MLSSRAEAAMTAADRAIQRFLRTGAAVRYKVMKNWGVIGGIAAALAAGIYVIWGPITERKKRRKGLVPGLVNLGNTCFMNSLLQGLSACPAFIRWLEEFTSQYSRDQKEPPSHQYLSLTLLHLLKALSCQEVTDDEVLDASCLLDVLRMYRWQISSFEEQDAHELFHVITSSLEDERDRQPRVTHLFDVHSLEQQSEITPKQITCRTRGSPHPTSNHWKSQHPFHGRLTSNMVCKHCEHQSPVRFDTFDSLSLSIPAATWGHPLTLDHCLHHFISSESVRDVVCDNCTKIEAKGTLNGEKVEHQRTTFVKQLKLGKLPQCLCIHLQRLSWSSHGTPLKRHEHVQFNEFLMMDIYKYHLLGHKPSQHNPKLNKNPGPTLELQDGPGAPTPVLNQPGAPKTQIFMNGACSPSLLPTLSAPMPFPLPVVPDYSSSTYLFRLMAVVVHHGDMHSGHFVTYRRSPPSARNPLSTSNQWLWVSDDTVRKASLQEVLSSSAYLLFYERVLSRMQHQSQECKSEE
# OTUD3 inh – inhibitors of human OTUD3 deubiquitinase | purified OTUD3, Ub-rhodamine fluorescence, 2 h | inhibition, % at 25 µM | 47,000 compounds, 0.7% hits | AID 1645858
# * = called active by the depositor; i = inactive; x = not tested or not shown. No stated cut-off is given here; in the data, active means inhibition above about 30%; inactive means the rest.
SMILES,USP28 inh,USP17 block,USP30 block,OTUD3 inh
O=C(NCc1ccc(F)cc1)c1ccc(-c2cccs2)cc1,x,59.0*,x,0.4
c1ccc(CSc2ccc3nnc(-c4cccnc4)n3n2)nc1,-3.1,-16.8,-0.4,-0.3
COc1cccc(Nc2nc(NCc3ccccc3)nc3c2cnn3C)c1,39.5*,27.4,-29.6,-16.3
COc1ccccc1CNC(=O)CCn1c(=O)c2ccccc2n(Cc2cccc([N+](=O)[O-])c2)c1=O,6.6,6.3,27.7,9.3
CC1NC(=O)C(CC(N)=O)NC(=O)C(C(C)O)NC(=O)C(Cc2ccc(O)cc2)NC(=O)C(C(C)C)NC(=O)C(NC(=O)CC(O)CCCCCCCCCCCCN=C(N)N)C(C)OC1=O (centres undefined),86.9*,33.8*,86.2*,73.4*
Cc1ccc(Cn2c(/C=C/c3ccc(F)cc3)nc3ccccc32)cc1,35.1*,2.2,14.9,6.5
CCCn1cc(C(=O)N2CCC3(CC2)CC2(CO3)Nc3ccccc3-n3cccc32)c(C)n1 (centres undefined),9.5,66.8*,4.8,6.8
CCC(C(=O)Nc1ncc2c(n1)CC(c1ccc(OC)cc1)CC2=O)c1ccccc1 (centres undefined),5.4,6.8,13.4,5.4
CC(=O)c1ccc(N2CCN(C(=O)c3cc(Cl)c4c(c3)OCCO4)CC2)cc1,24.8,64.0*,34.0*,-9.7
COc1ccc(NC(=O)CCCCn2c(=O)[nH]c3ccccc3c2=O)cc1OC,-3.7,17.2,3.0,-4.1
CS(=O)(=O)c1cccc(C(=O)Nc2sc3c(c2C(N)=O)CCCCC3)c1,-26.6,-52.1,-79.2,-8.9
O=S(=O)(Cc1nnc(-c2ccccc2C(F)(F)F)o1)c1ccc(Cl)cc1,-10.5,67.5*,-2.0,-3.9
O=C(CCc1c[nH]c2ccccc12)N1C[C@@H](O)[C@H](N2CCCC2)C1,-12.0,-4.9,-4.0,-2.4
O=C(CSc1nc2ccccc2[nH]1)Nc1cccc2c1OCCO2,40.7*,-18.3,-38.2,13.3
CCc1ccc(CN(C)C(=O)c2ccc(NS(=O)(=O)c3ccc(F)c(F)c3)cc2)cc1,24.4,26.7,41.3*,9.2
Cc1cc2c(cc3n2CC(C)(C(=O)NC2CCCCC2)N(Cc2cccnc2)C3=O)o1 (centres undefined),-4.6,-14.1,-8.9,0.5
CCOC(=O)Cc1cc(=O)n2[nH]c(-c3ccc(C)cc3)cc2n1,17.0,30.6*,-138.1,4.5
CC(C)[C@H]1CC[C@@]2(CO2)[C@H]2C(=O)OCC(C(=O)O)=C[C@H]12,71.2*,72.7*,63.9*,55.0*
COc1cc(C(=O)Nc2cc(S(=O)(=O)N3CCOCC3)ccc2O)cc(OC)c1OC,3.7,-4.8,7.3,2.0
O=C(c1cc(S(=O)(=O)Nc2ccc(Cl)cc2)ccc1Cl)N1CCCc2ccccc21,-40.9,-82.6,-159.8,-36.3
Cc1cc(Cl)ccc1NC(=O)c1cc(-c2cccnc2)n[nH]1,92.7*,66.9*,23.0,-1.2
CC(C)=CCC/C(C)=C/C[C@]1(O)C(=O)c2cc(O)cc(O)c2C(=O)[C@@]1(Cl)CC=C(C)C,19.5,50.1*,9.4,13.8
COc1ccccc1OCCNC(=O)c1cc(C2CC2)nc2c1cnn2C(C)C,61.3*,19.9,9.7,5.1
Cc1cc(C(F)(F)F)c2c(N)c(C(=O)Nc3cccc(C(F)(F)F)c3)sc2n1,-230.1,-155.4,i,-185.6
CCOC(=O)c1ccc(-c2cccc(C(F)(F)F)c2)nc1C,2.2,8.8,5.5,14.2
SMILES,USP28 inh,USP17 block,USP30 block,OTUD3 inh
O=S(=O)(Cc1nc(-c2ccc3c(c2)OCO3)no1)c1ccc(F)cc1,-40.8,-69.8,-207.7,-39.5
O=C1CC(c2ccccc2)Cc2nc(Nc3cc(Cl)cc(Cl)c3)ncc21 (centres undefined),-8.8,32.9*,-4.8,5.7
Cc1cccc(CSc2nc3nc4c(cn3n2)C(=O)CC(C)(C)C4)c1,16.8,13.9,35.1*,19.0
O=C(O)c1ccc(NCc2nc3ccccc3n2Cc2ccccc2F)cc1,12.7,27.7,20.3,3.4
O=C(O)CNC1CC2(Cc3ccccc3CN(Cc3ccccc3)C2)C1 (centres undefined),-14.7,-20.0,-14.3,-8.6
Cc1ccc(CNC(=O)c2ccc3c(=O)nc4c(-c5ccccc5F)n[nH]n4c3c2)cc1,0.4,34.8*,5.8,13.2
CC(C)Cn1c(=O)c2cc(C(=O)NCc3ccncc3)nn2c2ccccc21,-0.4,4.3,-0.9,-6.3
O=C(Nc1ccc2c(c1)OCO2)c1cc(-c2ccco2)on1,30.3*,44.3*,-17.9,17.4
Cc1cccc(NC(=O)Cn2c(=O)n(CC(=O)NCCc3ccccc3)c(=O)c3ccccc32)c1C,13.0,21.7,48.1*,12.1
O=C(COC(=O)c1cc2c(s1)CCC2)c1ccc2[nH]c(=O)[nH]c2c1,65.6*,56.0*,2.1,36.0*
Cc1ccc(S(=O)(=O)N2CCC3(CC2)NC(=O)c2ccccc2N3)cc1C,0.1,58.1*,4.8,-0.7
CC(NC(=O)CSc1nnc2n(-c3ccccc3)c(=O)c3ccccc3n12)c1ccccc1 (centres undefined),10.1,12.2,48.1*,8.2
Cc1nc2sc(C(=O)Nc3ccccc3Br)c(N)c2c(C)c1C,32.6*,46.0*,50.6*,10.0
CC(C)NC(=O)N1CC(=O)N2CC[C@@H](CC(=O)N3CCOCC3)[C@@H](CCCOc3ccccc3C1)C2,72.0*,75.1*,100.0*,5.6
Cc1cc(-c2cc3nc4c(c(=O)n3[nH]2)CN(Cc2ccc(C)o2)CC4)no1,19.0,45.9*,2.0,13.2
COCCCn1c(C(=O)Nc2cccc(OC)c2)cc2c(=O)n3cccc(C)c3nc21,-10.2,12.4,-79.5,0.0
N#Cc1ccc(/C=C/c2nc3ccccc3n2Cc2ccc(F)cc2)cc1,-7.9,2.8,-41.5,-19.6
COc1cc(C2CCN(C(=O)Nc3ccc(C(=O)O)cc3)CC2)on1,11.6,15.4,13.0,10.6
Cc1c(N2CCN(S(=O)(=O)c3ccccc3)CC2)c(=O)n(C)c(=O)n1C,5.7,2.2,0.0,0.6
CC(C)COc1ccc(C(=O)NCC(c2ccco2)N2CCOCC2)cc1 (centres undefined),8.2,-15.3,-0.5,12.0
CC1=C(C(=O)N2CCCCC2)C(c2ccc(Br)cc2)n2ncnc2N1 (centres undefined),46.8*,x,-2.3,1.7
CCCn1cnc2nc(CSc3ccccc3NC(=O)C3CCCCC3)cc(=O)n21,2.8,1.8,3.4,8.6
COc1cccc(C2c3[nH]c4ccccc4c3C[C@@H]3C(=O)N(CCC4=CCCCC4)CC(=O)N23)c1OC (some centres undefined),-29.8,x,-125.2,-11.7

# Source: PubChem (Buhrlage Lab, Dana-Farber Cancer Institute and Novartis Institutes for BioMedical Research (Cambridge, Mass))
